Data as given in PubChem BioAssay (NCATS).
The source made the active and inactive calls. Calls come from the whole dose curve; as a rule, active = well fitted curve in the direction sought with a large enough effect; inconclusive = small, poorly fitted or top-dose-only effect, or another doubt; inactive = no such curve, though single readings can be large or run the other way.

target: Luciferin 4-monooxygenase (Photinus pyralis) (UniProt P08659); assay: Firefly luciferase counterscreen qHTS: Assay Interference Panel against the NCATS CANVASS Library (AID 1347363); details: purified firefly luciferase, luminescence inhibition, 5 min; series mostly up to 57.5 µM; activity change, negative = inhibition: at the top concentration; note: 0% is about no effect
Sequence (P08659 whole entry, looked up): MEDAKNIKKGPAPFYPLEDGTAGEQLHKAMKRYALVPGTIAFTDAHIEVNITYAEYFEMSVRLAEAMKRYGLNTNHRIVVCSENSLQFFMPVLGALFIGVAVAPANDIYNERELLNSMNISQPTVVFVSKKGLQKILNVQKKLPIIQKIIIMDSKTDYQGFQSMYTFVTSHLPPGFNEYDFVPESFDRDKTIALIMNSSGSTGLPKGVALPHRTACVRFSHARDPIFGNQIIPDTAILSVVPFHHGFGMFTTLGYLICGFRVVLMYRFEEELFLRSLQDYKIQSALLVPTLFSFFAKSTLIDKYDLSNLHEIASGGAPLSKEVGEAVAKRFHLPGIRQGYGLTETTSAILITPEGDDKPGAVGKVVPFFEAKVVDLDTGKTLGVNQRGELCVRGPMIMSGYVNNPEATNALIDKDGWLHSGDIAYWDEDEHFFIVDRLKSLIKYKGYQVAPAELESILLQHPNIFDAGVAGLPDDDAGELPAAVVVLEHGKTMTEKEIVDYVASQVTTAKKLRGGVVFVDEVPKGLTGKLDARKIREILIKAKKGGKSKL
Excerpt: Natural products and their derivatives continue to be wellsprings of nascent therapeutic potential. However, many laboratories have limited resources for biological evaluation, leaving their previously isolated or synthesized compounds largely or completely untested. To address this issue, the Canvass library of natural products was assembled (https://tripod.nih.gov/canvass), in collaboration with academic and industry researchers, for quantitative high-throughput screening (qHTS) across a diverse set of cell-based and biochemical assays. The pure (>85% purity by liquid chromatography/mass spectrometry [LC/MS]) Canvass library of 346 natural products were submitted by 45 academic laboratories and companies around the world. We collected pure natural products to circumvent deconvolution and structure elucidation due to time and resource limitations. The library was formatted into 1536-well plates and evaluated in 50 qHTS (in an 11-pnt concentration series) bioassays with broad scope of disease-relevant mechanisms. The resulting data set from 50 different assays was then systematically analyzed to identify overall trends and specific natural products with interesting biological activities. Reported herein are the results of each individual qHTS and their corresponding assay protocol. This assay determines potential interactions with a common luminescent coupling enzyme, P. pyralis (firefly) luciferase, to identify possible false positives in future assays. The assay measures the relative levels of luminescence, to identify compounds that inhibit the activity of luciferase. National Center for Advancing Translational Sciences (NCATS), Rockville, MD National Institute of Health (NIH), Bethesda, Maryland
Luciferase Interference counterscreen protocol 1. In a 1536 well, black solid bottom, medium binding plates (Corning 7494), 3 uL of (1x) 50 mM Tris Acetate substrate solution containing 13.3 mM Mg-Acetate, 0.013 mM D-Luciferin, 0.013 mM ATP, 0.013% Tween-20, 0.067% BSA was dispensed into columns 1 to 48, rows 1 to 32 using the Bioraptr dispenser. 2. Compounds were pin transferred (~23 nL volume) via Wako Pin-tool (Wako Automation, Richmond VA) equipped with a 1536 pin head. The assay plates were treated with compounds in a concentration series with a final concentration range of 0.2 nM to 128 uM. 3. PTC124 was used as a control (25 uM, n = 32, column 2, row 1-32) at a final concentration of 142.9 nM and was pin transferred via Wako Pin-tool equipped with a 1536 pin head. 4. The assay plates were incubated in the dark for 15 minutes at room temperature. 5. One microliter of 4x detection reagent (0.04 ug/mL P. pyralis luciferase in 50 mM Tris-Acetate) was then added to the assay plates (column 2-48, rows 1-32) for a final assay volume of 4 uL. While 50 mM Tris-Acetate normalizing control was added to column 1, rows 1-32. 6. The assay plates were further incubated in the dark for 5 minutes at room temperature. 7. Luminescence signal was acquired via the ViewLux plate reader (PerkinElmer) using a clear emission filter and a 2 second exposure, 2x binning settings.

Row | SMILES | activity change, negative = inhibition
1 | CC(C)=CCC/C(C)=C/Cc1cc([C@@H]2CC(=O)c3c(cc(O)c(CC=C(C)C)c3O)O2)ccc1O | -8.23% (inactive)
2 | COc1c(O)cc2c(c1O)C(=O)c1c(coc1C)C2=O | -4.93% (inactive)
3 | C=C[C@@]1(C)CC[C@@H]([C@H](C)C(C)=O)O1 | -4.91% (inactive)
4 | C=C1C[C@]23C=CC(=O)[C@@](C)(CCCC(C)C(=O)N[C@@H](CO)C(=O)O)[C@@H]2C[C@@H]1CC3 (stereo not given in full) | -2.59% (inactive)
5 | C/C(=C\CC[C@@H](C)[C@H]1CC[C@]2(C)C3=CCC4C(C)(C)[C@@H](O)C[C@@H](O)[C@]4(C)C3[C@H](O)C[C@@]12C)CO (stereo not given in full) | 3.28% (inactive)
6 | CO[C@H]1[C@@H](OC(=O)/C(C)=C\[C@@H]2O[C@@H]2[C@H]2O[C@H]2C)[C@H](O)[C@H](OCC23C[C@@H]4[C@H](C)CC[C@H]4C4(C=O)CC2C=C(C(C)C)C34C(=O)O)O[C@@H]1C (stereo not given in full) | -5.83% (inactive)
7 | COc1cc(O)c(C(=O)[C@@H]2[C@H](CC=C(C)C)C(C)=CC[C@H]2c2ccccc2)c(O)c1 | -1.16% (inactive)
8 | C[C@@]12CCC[C@@](C)(C(=O)O)[C@H]1CC[C@@]13C[C@@H](CC[C@H]12)[C@](C)(O)C3 | 0.606% (inactive)
9 | C/C=C/[C@H]1[C@H]2C(=O)c3c(O)c(C)c(O)c(C)c3[C@]1(C(=O)O)C(=O)C=C2C | -2.85% (inactive)
10 | C[C@@H]1CC[C@]2(C(=O)O)CC[C@]3(C)C(=C2[C@H]1C)CC[C@@H]1[C@@]2(C)CC[C@H](O)C(C)(C)[C@@H]2CC[C@]13C | 2.57% (inactive)
11 | C=CC(CCCCC)C1C(=O)NC(=O)C1C(=O)C1C(/C=C/C)C=CC2CC(C(=O)O)CC(C)C21 (stereo not given) | -18% (inactive)
12 | CC[C@@H]1[C@H](C)[C@H](c2cc(OC)c(OC)cc2OC)[C@@H](C)[C@H](c2cc(OC)c(OC)cc2OC)[C@]12C=C(OC)C(=O)C=C2OC | -3.03% (inactive)
13 | COc1cc(C2OCC3C(c4ccc(O)c(OC)c4)OCC23)ccc1O (stereo not given) | 1.7% [at 11.5 µM] (inactive)
14 | C[C@@]12C[C@@H](C[C@@H]3C(=O)O[C@@H](c4ccoc4)[C@H](OC(=O)c4ccccc4)[C@@H]31)OC2=O | 0.0106% (inactive)
15 | C=C[C@](Cl)(CBr)CCC=C(C)C | -0.301% (inactive)
16 | C[n+]1cc2cc(C(N)=O)[nH]c3c(=N)c(Cl)c(N)c1c23 | -11% (inactive)
17 | Oc1ccc(C2Oc3cc(O)c4c(c3[C@@H]2c2cc(O)cc(O)c2)[C@H]2C(c3ccc(O)cc3)c3c(O)cc5c(c3[C@H]2C4c2ccc(O)cc2)[C@H](c2cc(O)cc(O)c2)C(c2ccc(O)cc2)O5)cc1 (stereo not given in full) | 0.947% (inactive)
18 | COc1cc2c(cc1OC)[C@@H](c1ccc3c(c1)OCO3)C(C)C(C)C2=O (stereo not given in full) | -8.48% (inactive)
19 | O=C1OC(CCO)c2cccc(O)c21 (stereo not given) | -0.79% (inactive)
20 | CO/C=C/C(=O)c1cc2cnc3c(N)cc(=NC(=O)C(C)C)c([nH]1)c23 | -4.58% (inactive)

Row | SMILES | activity change, negative = inhibition
21 | CC1(C)CC[C@]2(CO)CC[C@]3(C)C(=CCC4[C@@]5(C)CC[C@H](O)C(C)(C)C5CC[C@]43C)C2C1 (stereo not given in full) | 2.63% (inactive)
22 | CC(=O)O[C@H]1c2ccccc2-c2c3c(cc4c2[C@@H]1N(C(C)=O)CC4)OCO3 | 3.34% (inactive)
23 | C/C=C(/C)c1c(Cl)c(OC)c(C)c2c1Oc1c(Cl)c(O)c(Cl)c(C)c1C(=O)O2 | -9.36% (inactive)
24 | C=C(C)C(=O)O[C@H]1C[C@@]2(C)OC(=CC2=O)/C(C)=C\[C@H]2OC(=O)C(=C)[C@H]12 | 0.0248% (inactive)
25 | C/C(=C\[C@H](C)C(=O)/C=C/CC1CC(=O)NC(=O)C1)[C@@H]1OC(=O)CCCC/C=C/[C@H](O)[C@@H](O)[C@@H]1C | -10.8% (inactive)
26 | C/C=C(/C)c1c(Cl)c(O)c(C)c2c1Oc1c(Cl)c(O)c(Cl)c(C)c1C(=O)O2 | -7.62% (inactive)
27 | C=C1[C@@]2(C)CC3C4(C)CCC(O)C(C)(C)C4CCC3(C)[C@]1(C(=O)OC)C(=O)C(C)(O)C2=O (stereo not given in full) | -6.22% (inactive)
28 | COc1cc2ccc(=O)oc2c(O)c1O[C@@H]1O[C@H](CO)[C@@H](O)[C@H](O)[C@H]1O | -2.55% [at 34.3 µM] (inactive)
29 | C/C(=C\[C@H](C)C(=O)C[C@H](O)CC1CC(=O)NC(=O)C1)[C@@H]1OC(=O)CCCC/C=C/C[C@@H](O)[C@@H]1C | 2.62% (inactive)
30 | C[C@@]12CCC[C@@](C)(C(=O)O)[C@H]1C[C@@H](O)[C@@]13C[C@@H](CC[C@@H]21)[C@](C)(O)C3 | 1.56% (inactive)
31 | C[C@@]12CCC[C@@](C)(C(=O)OP(=O)(O)OC[C@H]3O[C@@H](n4cnc5c(N)ncnc54)[C@H](O)[C@@H]3O)[C@H]1C[C@@H](O)[C@@]13C[C@@H](CC[C@@H]21)[C@](C)(O)C3 | 2.27% (inactive)
32 | COC1C(C)OC(OCC23C[C@@H]4[C@H](C)CC[C@H]4C4(C=O)CC2C=C(C(C)C)C34C(=O)O)[C@@H](O)[C@H]1O (stereo not given in full) | -9.83% (inactive)
33 | CC(C)=CCC[C@]1(C)[C@H]2CC(=O)[C@@]3(CO3)[C@@H]1C2 | 2.14% (inactive)
34 | C/C=C1/C2=CCCN3C(=O)O[C@H]([C@H]1O)[C@H]23 | -3.6% (inactive)
35 | O=C1CC(c2ccc(O)cc2)Oc2cc(O)cc(O)c21 (stereo not given) | -21.6% (inactive)
36 | CN1CC[C@]2(c3cccc4c3N[C@H]3N(C)CC[C@@]43[C@]34CCN(C)[C@H]3Nc3ccccc34)c3ccccc3N[C@H]12 | 6.55% (inactive)
37 | COC(=O)C1=C[C@]23C[C@@H](C)CC[C@@H]2[C@@]2(C)CC[C@@H](C(C)C)[C@@](O)(O3)[C@@H]12 | 4.46% (inactive)
38 | C=C1C(=O)O[C@H]2[C@H]1CCC(C)=C1CC[C@@](C)(O)[C@@H]12 | 4.23% (inactive)
39 | CC1=C[C@H]2[C@H]3C(=O)C(c4ccc(O)cc4)=C[C@@]3(c3ccc(O)cc3)[C@@H]1C(=O)[C@]2(C)O | -4.72% (inactive)
40 | C=C1CC[C@@H](O[C@H]2C[C@@](O)([C@H](C)NC(=O)c3[nH]c(C)c(Cl)c3Cl)[C@H](O)[C@@H](C)O2)[C@@H]2C=C[C@H](C)C(/C(O)=C3/C(=O)[C@H](C(C)C)N([C@@H]4O[C@H](C)[C@H](OC(N)=O)[C@H](OC(C)=O)[C@@H]4OC)C3=O)[C@@H]12 (stereo not given in full) | -2.71% (inactive)
